# Measured values taken from PubChem BioAssay AID1490 (National Center for Advancing Translational Sciences (NCATS), 2009).
# Among all 310,000 compounds or so, about 11,000 (3.5%) were called active. Roughly 4% stayed inconclusive and do not appear here. What follows is part of a selection rich in actives, with near analogues and random picks from the rest. A number with no mark means an inactive call. The call rests on the fitted dose curve; in most records, active means well fitted inhibition curve with a large enough effect; inconclusive means small, poorly fitted or top-dose-only effect, or another doubt; inactive means no such curve, though single readings can be large or run the other way.
# Biological target: 4'-phosphopantetheinyl transferase ffp (Bacillus subtilis) (UniProt Q9F4F7)
# Assay: qHTS Assay for Inhibitors of Bacillus subtilis Sfp phosphopantetheinyl transferase (PPTase);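 further: the enzyme is Sfp with the accession as filed and its product quenches rhodamine fluorescence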;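 on largest response in the series, negative = inhibition: 0% = enzyme reaction without inhibitor and -100% = no enzyme wells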
# Conditions: Biochemical Sfp PPTase activity
# Text: Assay Submitter: Michael Burkart, University of California, San Diego
# Screening Center PI: Austin, C.P.
# Screening Center: NIH Chemical Genomics Center [NCGC]
# The covalent attachment of a phosphopantetheinyl (4'-PP) arm to a variety of synthases and other proteins is a key posttranslational protein modification. The 4'-PP is installed on the proteins post-translationally from coenzyme A (CoA) on a conserved serine residue by action of phosphopantetheinyl transferase (PPTase) enzymes. Phosphopantetheinylation is essential for synthase activity, and removal of the PPTase gene precludes natural product synthesis in microorganisms, or in the case of fatty acid biosynthesis, renders the organism unviable. PPTase enzymes belong to a distinct structural superfamily. Within bacteria, these enzymes are grouped into two classes based upon primary structure, the AcpS-Type and Sfp-Type PPTases.
# Sfp-type PPTases, corresponding to an activator of surfactin production in Bacillus subtilis, are responsible for modifying type I polyketide and nonribosomal peptide synthases of prokaryotes. Sfp-type PPTases are responsible for the activation of a variety of pathogen-associated virulence factors. Among these compounds are toxins such as mycolactone from Mycobacterium ulcerans, siderophores such as vibriobactin from Vibrio cholerae or mycobactin from Mycobacterium tuberculosis, as well as the mycolic acids which form the waxy cell wall of Mycobacteria. The biosyntheses of these natural products are considered attractive targets for drug design.
# In search of small molecule Sfp-PPTase inhibitors, a fluorescence quenching assay was developed for detection of Bacillus subtilis Sfp-PPTase enzymatic activity in a miniaturized high-throughput format. The consensus ybbr acceptor peptide […] was N-terminally labeled with Black Hole Quencher-2 (BHQ-2) and used in combination with rhodamine-labeled coenzyme A as a co-substrate.
# Inhibition of Sfp-PPTase was detected by recording the fluorescence intensity change over a 30-minute reaction period at a 525 nm excitation and 598 nm emission. Reagents were supplied by Michael Burkart and Timothy Foley, University of California at San Diego.
# This BioAssay deposition is for validation of the developed Sfp-PPtase assay.
# Assay Buffer: 50 mM Hepes-Na pH 7.6, 10 mM MgCl2, 0.01% Nonidet P-40, and 0.01% BSA.
# 3 uL of Sfp-PPTase enzyme (final concentration 15 nM) and 1 uL of substrate mixture (final concentration for rhodamine-CoA and BHQ-2-YbbR 5 uM and 12.5 uM, respectively) dispensed in columns 1, 2, 5 - 48. Columns 1 and 2 used to generate neutral control (uninhibited reaction)
# Three uL of reagents, consisting of buffer (in columns 3 and 4 as negative control) and Sfp-PPTase (in columns 1, 2, 5 - 48) were dispensed into 1,536-well Greiner black solid bottom plate. Compounds (23 nL) were transferred via Kalypsys pintool equipped with 1,536-pin array. The plate was incubated for 15 min at room temperature, followed by the addition of 1 uL substrate to start the reaction. The plate was then centrifuged at 1000 rpm for 15 seconds, and the fluorescence intensity recorded on a ViewLux High-throughput CCD imager (Perkin-Elmer) using standard BODIPY optics (525 nm excitation and 598 nm emission). The plate was then incubated for 30 minutes, and a second read on the ViewLux was performed. The fluorescence intensity difference over the 30-minute period was used to calculate the respective reaction rate for each well.
# Potency means the concentration at half of the fitted maximal effect.
SMILES,"largest response in the series, negative = inhibition",Potency
COc1c(O)cc2oc(-c3ccc(O)c(O)c3)cc(=O)c2c1O,,50.1 µM (active)
C=CCn1c(CNC(=O)c2ccco2)nnc1SCC(=O)c1ccc(OC)cc1,17.3%,
CC(=O)Nc1ccc(OCC(=O)NCc2ccc(C)cc2)cc1,11.1%,
COc1cc(Cl)c(C)cc1NC(=O)CN1CCCCCC1,1.55%,
CCCn1c(SCC(=O)N2CCc3ccccc32)nnc1-c1ccncc1,15.4%,
Cc1cc(N(C)C)nc(Cl)n1,-4.8%,
C=CCSC1=C(C#N)C(c2cc(Br)c(O)c(OC)c2)CC(=O)N1 (stereo not given),,25.1 µM (active)
CC1=C(C(=O)OC2CCCCC2)C(c2ccccc2F)NC(=O)N1 (stereo not given),7.52%,
CCc1ccccc1N(CC(=O)NCC1CCCO1)C(=O)CCC(=O)Nc1nccs1 (stereo not given),11.3%,
CCOc1ccc(-n2c(N)c(C(=O)NCC3CCCO3)sc2=S)cc1 (stereo not given),,50.1 µM (active)
Cc1ccc(CNC(=O)CCC(=O)N2CC(C)Sc3ccccc32)cc1 (stereo not given),23.4%,
c1ccc2cc3c(NCCN4CCOCC4)ccnc3cc2c1,-20.1%,
Cc1ccc(CC2CC(=O)N(c3nc(C)cc(C)n3)C2=O)cc1 (stereo not given),0.267%,
Cc1cccc(OCC(=O)Nc2ccc(NC(=O)c3ccco3)c(C)c2)c1,16.8%,
CC1=CCC2C(=O)N(c3cccc(C(=O)NC(C)c4ccccc4)c3)C(=O)C2C1 (stereo not given),5.16%,
CC1(C)Cc2c(sc(NC(=O)C(=O)NCC3CCCO3)c2C(=O)O)CO1 (stereo not given),8.68%,
COCCNC(=O)C1CCN(C(=O)C2CC(=O)N(c3ccc(C)cc3)C2)CC1 (stereo not given),10.9%,
CN(c1ccccc1)c1ccc(/C=c2\s/c(=C(/C#N)C(=O)C(C)(C)C)n(Cc3ccco3)c2=O)cc1,-21.7%,
O=S(=O)(c1ccc(-c2ccno2)s1)N1CCCCC1,11.8%,
O=C(CSc1ccc(-c2ccc(Br)cc2)nn1)NCC1CCCO1 (stereo not given),6.34%,
COc1ccc(Cc2nc(-c3ccccn3)no2)cc1OC,,79.4 µM (active)
CCCNC(=O)CCc1c(C)nc2c(c(C)nn2-c2ccc(C)cc2)c1C,20.1%,
CCn1cc(C(=O)N2CC(C)CC(C)C2)c(=O)c2cc(S(=O)(=O)N3CCCC3)ccc21 (stereo not given),3.15%,

SMILES,"largest response in the series, negative = inhibition",Potency
CC1CCN(CCCn2c(SCC(=O)NC3CCCC3)nc3ccccc3c2=O)CC1,6.04%,
Nn1c(SCC(=O)Nc2nccs2)nncc1=O,,22.4 µM (active)
O=C(Cc1c(Cl)cccc1Cl)NC1CC1,11.4%,
COc1c(O)c2c(=O)cc(OC)c3c4c(OC)cc(=O)c5c(O)c(OC)c6c(c(c1C[C@@](C)(O)[C@H]6C(C)=O)c23)c54,-14.1%,
COc1ccc(-n2cnnc2SCC(=O)Nc2cccc(S(N)(=O)=O)c2)cc1,3.4%,
COc1ccc(N(CC(=O)Nc2cccc3ccccc23)S(C)(=O)=O)c(OC)c1,9.66%,
O=C(Nc1ccc(NC(=O)c2ccco2)c(Cl)c1)c1cccc([N+](=O)[O-])c1,5.01%,
CCCC(=O)N(CCN1CCOCC1)c1nc2ccc(OCC)cc2s1,4.61%,
O=C1Nc2cc(C(=O)N3CCC(N4CCCCC4)CC3)ccc2S/C1=C\c1ccccc1,-28.2%,
NC(=O)c1c(NC(=O)CSc2nc(N)cc(=O)[nH]2)sc2c1CCCC2,-28%,
CCCn1nc(NC(=O)C(C)C)c2cc3cc(OC)ccc3nc21,4.66%,
O=C(Nc1ccc(Cl)cn1)Nc1cccs1,,39.8 µM (active)
COc1ccc(C)cc1NC(=S)N1CCOCC1,3.26%,
COC(=O)c1cc(OCC(=O)NC2CCCc3ccccc32)cc(C(=O)OC)c1 (stereo not given),-18.9%,
COc1cc(C(=O)N[C@@H](C)C(=O)NCc2ccco2)cc(OC)c1OC,8.28%,
Cc1ccc(-c2nc(C#N)c(NCCCn3ccnc3)o2)cc1,-4.22%,
CC(C)(C)C(=O)/C(C#N)=C/c1ccc(O)cc1,8.9%,
Cc1ccc(NC(=O)c2c(NC(=O)CCC(=O)O)sc3c2CCCCC3)cc1,,11.2 µM (active)
Cn1c(=O)c2sccc2n(Cc2ccc(Br)cc2)c1=O,5.6%,
COC(=O)c1cccc(-n2[nH]nnc2=S)c1,,15.8 µM (active)
O=C(Nc1ccccc1Cl)/C(Cl)=C(\Cl)S(=O)c1ccccc1 (stereo not given),,6.31 µM (active)
CC1C(=O)Nc2ccccc2N1C(=O)c1ccc(F)cc1F (stereo not given),9.39%,
